Test results published in PubChem BioAssay.
Calls of active or inactive are those of the source.

Key:
[1] = tested on: Human papillomavirus type 1a protein E7 (residues 44-93); test: small molecules binding HPV E7 44-93 – biochemical, small-molecule microarray, residues 44-93, 635 nm fluorescence, primary screen (AID 1108); settings: fluorescence 635 nm, higher = more signal;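 note: E7 fragment applied at 1 µg/mL in TBST for 1 h at 4 C; score combines spot fluorescence with its signal to noise ratio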
[2] = hepatitis C replication reporter changes, two-sided – Huh7 cells, luciferase reporter, HCV replication inhibitor project, primary screen (AID 1109); settings: Huh7 HCV replicon luciferase reporter, 48 h; higher = more signal;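 note: huh7 hepatoma cells harbouring a luciferase neomycin HCV replicon reporter; luciferase luminescence as measure of HCV replicon replication; test concentration not given here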
[3] = target: Left-right determination factor 2 (Homo sapiens) (UniProt O00292); test: small molecules binding LEFTY2 protein – biochemical, small-molecule microarray, 635 nm fluorescence scan, primary screen (AID 1110); settings: higher = more signal
Left-right determination factor 2 (Homo sapiens), sequence (O00292 whole entry, looked up): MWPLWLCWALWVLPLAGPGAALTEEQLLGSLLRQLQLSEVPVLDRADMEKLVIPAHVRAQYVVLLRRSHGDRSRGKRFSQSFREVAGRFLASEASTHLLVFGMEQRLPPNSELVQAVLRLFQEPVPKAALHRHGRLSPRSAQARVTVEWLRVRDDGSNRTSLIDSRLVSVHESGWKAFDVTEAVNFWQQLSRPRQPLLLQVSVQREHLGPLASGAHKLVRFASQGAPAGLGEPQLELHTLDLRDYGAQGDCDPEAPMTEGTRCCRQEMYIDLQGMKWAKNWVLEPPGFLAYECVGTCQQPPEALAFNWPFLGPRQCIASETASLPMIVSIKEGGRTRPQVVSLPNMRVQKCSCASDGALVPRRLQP

[4] = target: Calmodulin-1 (Homo sapiens) (UniProt P0DP23); test: small molecules binding calmodulin-1 with EGTA – biochemical, small-molecule microarray, Cy5-labelled CALM1, profiling panel (AID 1111); settings: Cy5-CALM1 binding fluorescence, higher = more signal;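 note: labelled calmodulin applied in Tris saline Tween buffer holding calcium plus EGTA and DTT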
[5] = target: Calmodulin-1 (Homo sapiens) (UniProt P0DP23); test: small molecules binding Ca-loaded calmodulin-1 – biochemical, small-molecule microarray, Cy5-labelled CALM1, plus calcium, artefact control for SMM control-protein annotation, profiling panel (AID 1112); settings: Cy5-CALM1 binding fluorescence, higher = more signal;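 note: score merges spot fluorescence with signal to noise from triplicate slides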
[6] = probe aWnt5a binding to arrayed compounds – biochemical, biotinylated probe, 635/667 nm fluorescence, primary screen (AID 1113); settings: small-molecule microarray, higher = more signal;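 note: score merges 667 nm fluorescence intensity with signal-to-noise per printed feature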
[7] = probe aShh binding to arrayed compounds – biochemical, biotinylated probe, 635/667 nm fluorescence, primary screen (AID 1114); settings: small-molecule microarray, higher = more signal;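 note: probe is biotin-labelled aShh protein from a stem cell growth factor screen; measures binding of labelled protein to compounds printed on the slide; score merges feature fluorescence at 667 nm with signal-to-noise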
[8] = probe aNog binding to arrayed compounds – biochemical, biotinylated probe, 635/667 nm fluorescence, primary screen (AID 1115); settings: small-molecule microarray, higher = more signal;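 note: probe is biotinylated aNog protein used at 0.15 µg/mL for 1 h at 4 C; z-score combines 667 nm fluorescence of each spot with its signal to noise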
[9] = target: Torsin-1A-interacting protein 1 (Homo sapiens) (UniProt Q5JTV8); test: compound microarray binding of lysate hLAP1 – cell lysate, small-molecule microarray, COS7 lysate, 635/667 nm fluorescence, primary screen (AID 1116); settings: 635 nm fluorescence, higher = more signal
Torsin-1A-interacting protein 1 (Homo sapiens), sequence (Q5JTV8 whole entry, looked up): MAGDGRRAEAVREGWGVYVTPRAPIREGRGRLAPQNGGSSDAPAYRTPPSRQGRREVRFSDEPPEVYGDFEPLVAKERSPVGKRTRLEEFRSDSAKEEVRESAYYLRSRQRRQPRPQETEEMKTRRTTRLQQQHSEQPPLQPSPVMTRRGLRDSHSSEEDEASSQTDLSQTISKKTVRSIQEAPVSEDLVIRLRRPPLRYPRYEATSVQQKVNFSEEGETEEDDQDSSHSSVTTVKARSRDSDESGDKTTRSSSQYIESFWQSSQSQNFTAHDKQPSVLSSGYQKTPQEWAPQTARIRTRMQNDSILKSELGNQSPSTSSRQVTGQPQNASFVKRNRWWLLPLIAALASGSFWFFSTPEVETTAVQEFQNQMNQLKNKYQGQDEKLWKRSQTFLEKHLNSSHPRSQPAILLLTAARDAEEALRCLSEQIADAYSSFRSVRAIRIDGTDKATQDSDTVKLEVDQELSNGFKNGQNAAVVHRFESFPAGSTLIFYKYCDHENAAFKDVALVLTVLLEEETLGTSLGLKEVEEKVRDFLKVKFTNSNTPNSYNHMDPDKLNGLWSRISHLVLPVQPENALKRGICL

[10] = target: Alpha-bungarotoxin (Bungarus multicinctus) (UniProt P60615); test: compounds binding labelled alpha-BTX control protein – biochemical, small-molecule microarray, Alexa647 label, 635/667 nm fluorescence, artefact control for SMM control protein annotation, profiling panel (AID 1117); settings: alpha-BTX-A647 binding fluorescence, higher = more signal
Alpha-bungarotoxin (Bungarus multicinctus), sequence (P60615 whole entry, looked up): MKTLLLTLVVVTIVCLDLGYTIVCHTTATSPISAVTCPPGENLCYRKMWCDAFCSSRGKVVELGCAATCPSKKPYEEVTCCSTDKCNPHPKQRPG

Albumin (Bos taurus) = Albumin (Bos taurus) (UniProt P02769); test: compounds binding labelled BSA control protein – biochemical, small-molecule microarray, Alexa647 label, 635/667 nm fluorescence, artefact control for SMM control protein annotation, profiling panel (AID 1118); settings: BSA-A647 binding, fluorescence 635 nm, higher = more signal;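 note: score merges 667 nm emission intensity and signal-to-noise per printed compound spot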
Albumin (Bos taurus), sequence (P02769 whole entry, looked up): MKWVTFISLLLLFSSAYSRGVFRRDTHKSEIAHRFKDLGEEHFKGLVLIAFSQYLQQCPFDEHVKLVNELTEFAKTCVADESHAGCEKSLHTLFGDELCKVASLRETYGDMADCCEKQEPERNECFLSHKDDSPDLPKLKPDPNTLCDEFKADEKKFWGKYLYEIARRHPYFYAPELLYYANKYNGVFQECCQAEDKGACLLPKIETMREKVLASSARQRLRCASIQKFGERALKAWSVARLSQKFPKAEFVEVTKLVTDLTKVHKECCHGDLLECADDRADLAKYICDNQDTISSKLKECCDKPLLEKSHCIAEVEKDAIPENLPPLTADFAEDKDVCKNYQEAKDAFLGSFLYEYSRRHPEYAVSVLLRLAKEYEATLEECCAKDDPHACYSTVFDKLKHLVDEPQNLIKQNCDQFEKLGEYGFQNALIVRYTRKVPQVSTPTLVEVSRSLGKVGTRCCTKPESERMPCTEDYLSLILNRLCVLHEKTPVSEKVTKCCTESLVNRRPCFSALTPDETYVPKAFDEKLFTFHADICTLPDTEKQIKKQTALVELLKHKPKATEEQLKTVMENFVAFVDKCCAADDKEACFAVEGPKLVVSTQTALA

[11] = probe aXIP binding to arrayed compounds – biochemical, NeuroSMM set, 635/667 nm fluorescence, primary screen (AID 1119); settings: small-molecule microarray, higher = more signal, called active from +8 up or from −8 down;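 note: probe is the protein aXip251-270 applied at 1 µg/mL to compound-printed slides; binding of probe to printed compounds measured as 667 nm fluorescence plus signal to noise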
[12] = probe aNOTCH3 binding on compound microarray – biochemical, small-molecule microarray, 635/667 nm fluorescence, primary screen (AID 1120); settings: higher = more signal;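 note: probe is a biotin-tagged antibody raised against NOTCH3 rather than NOTCH3 protein; score merges spot fluorescence near 667 nm with spot signal to noise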
[13] = probe aNOTCH2 binding on compound microarray – biochemical, small-molecule microarray, 635/667 nm fluorescence, primary screen (AID 1121); settings: higher = more signal;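 note: score merges feature fluorescence read at 667 nm with its signal to noise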
[14] = target: Carbonic anhydrase 2 (Homo sapiens) (UniProt P00918); test: compounds binding carbonic anhydrase 2 – biochemical, small-molecule microarray, Alexa647-labelled CAII, profiling panel (AID 1122); settings: CAII-A647 binding fluorescence, higher = more signal
[15] = COS7 lysate on small-molecule microarray, probe aHis, 635 nm (AID 1123); settings: COS7 cell lysate, fluorescence, higher = more signal;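 note: z-score combines 667nm fluorescence intensity with signal-to-noise per printed compound spot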
[16] = probe aLAP1 signal on lysate-treated microarray – cell lysate, small-molecule microarray, COS7 lysate, primary screen (AID 1124); settings: probe aLAP1, fluorescence, higher = more signal;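 note: lysate comes from COS7 cells expressing LAP1 and is applied at 0.3 µg/mL; score merges spot fluorescence near 667 nm with signal-to-noise over triplicate slides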
Sam68 (KHDRBS1) = test: compounds binding KHDRBS1 protein – biochemical, small-molecule microarray, 635 nm fluorescence, primary screen (AID 1125); settings: higher = more signal;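 note: score merges 667 nm channel intensity with signal to noise over triplicate slides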
[17] = tested on: Chordin-like protein 2 (CHRDL2); test: compounds binding chordin-like 2 – biochemical, small-molecule microarray, 635 nm fluorescence, primary screen (AID 1126); settings: fluorescence 635 nm, higher = more signal;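 note: printed compound slides probed with Chrdl2 protein at 4 µg/mL for 1 h at 4 C; score merges 667 nm emission intensity with signal to noise over three replicate slides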
[18] = target: Concanavalin-A (Canavalia ensiformis) (UniProt P02866); test: compounds binding concanavalin A lectin – biochemical, small-molecule microarray, Alexa647 label, 635 nm, artefact control for SMM control protein annotation, primary screen (AID 1127); settings: ConA-A647 binding fluorescence, higher = more signal;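 note: z combines 667 nm emission intensity with signal-to-noise across three replicate slides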
Concanavalin-A (Canavalia ensiformis), sequence (P02866 whole entry, looked up): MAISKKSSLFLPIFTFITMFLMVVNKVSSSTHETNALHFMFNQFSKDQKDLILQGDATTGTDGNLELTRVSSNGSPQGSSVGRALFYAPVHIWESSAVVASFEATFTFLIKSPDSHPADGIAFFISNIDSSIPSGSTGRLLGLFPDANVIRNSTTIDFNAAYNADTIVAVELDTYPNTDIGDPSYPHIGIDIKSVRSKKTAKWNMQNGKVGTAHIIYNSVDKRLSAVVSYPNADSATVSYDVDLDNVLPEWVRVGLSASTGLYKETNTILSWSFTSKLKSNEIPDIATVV

| Compound | composite z-score [1] | z-score [2] | composite z-score [3] | composite z-score [4] | composite z-score [5] | composite z-score [6] | composite z-score [7] | composite z-score [8] | composite z-score [9] | composite z-score [10] | composite z-score (Albumin (Bos taurus)) | composite Z-score [11] | composite z-score [12] | composite z-score [13] | composite z-score [14] | composite z-score [15] | composite z-score [16] | composite z-score (Sam68 (KHDRBS1)) | composite z-score [17] | composite z-score [18] |
| --- | --- | --- | --- | --- | --- | --- | --- | --- | --- | --- | --- | --- | --- | --- | --- | --- | --- | --- | --- | --- |
| C[C@@H](c1ccccc1)N1C(=O)[C@H]2[C@H]3[C@H](O)[C@H](O)CC(=NOCc4ccccc4)[C@@H]3CC[C@H]2C1=O | -0.233 | -0.701 | 0.11 | -0.38 | -0.0198 | 0.0061 | -0.276 | 0.593 | 0.348 | 0.993 | 0.758 | 0.081 (inactive) | -0.0055 | -0.0467 | -0.247 | 0.043 | 0.017 | -0.105 | 0.823 | -0.577 |
| CC(C)=CCCC(C)=CCON=C1C[C@@H](O)[C@@H](O)[C@@H]2[C@@H]3C(=O)N(Cc4ccc5c(c4)OCO5)C(=O)[C@@H]3CC[C@@H]12 | 0.909 | 0.298 | 0.368 | 0.359 | -0.0661 | 0.0388 | -0.0396 | 0.824 | 0.999 | 0.59 | 0.653 | 0.74 (inactive) | 0.0827 | -0.0811 | 0.495 | 1.29 | 0.237 | 1.31 | 1.19 | 0.959 |
| CCOC(=O)CCN1C(=O)[C@H]2[C@H]3[C@H](O)[C@H](O)CC(=NNC(=O)OCc4ccccc4)[C@H]3CC[C@H]2C1=O | -0.994 | 0.283 | 0.863 | -1.01 | -1.23 | -0.0045 | -0.138 | -0.0091 | 0.264 | -0.245 | -0.914 | 0.734 (inactive) | 0.232 | -0.0309 | -0.67 | -1.26 | -0.0688 | -1.01 | 1.4 | -0.636 |
| CCOC(=O)NN=C1C[C@@H](O)[C@@H](O)[C@@H]2[C@@H]3C(=O)N(CC)C(=O)[C@@H]3CC[C@H]12 | -0.307 | 0.276 | 0.346 | -0.317 | -0.325 | -0.176 | -0.0813 | -0.244 | 0.0626 | -0.113 | 0.541 | -0.415 (inactive) | -0.0879 | -0.126 | 0.448 | 0.0053 | -0.0396 | -0.221 | 0.202 | 0.173 |
| C=CC[C@@H]1C=C[C@H](ON=C2C[C@@H](O)[C@@H](O)[C@@H]3[C@@H]4C(=O)N(CC)C(=O)[C@@H]4CC[C@@H]23)[C@@H](CO)O1 | -0.573 | 0.0355 | 0.13 | -0.758 | -0.777 | -0.131 | 0.116 | 0.0541 | -0.164 | -1.03 | -0.873 | -0.116 (inactive) | -0.16 | -0.237 | 0.452 | 0.429 | -0.289 | -0.444 | -0.0673 | -1.18 |
| CC(=O)OC[C@H]1O[C@H](C#CCC2CCCCC2)C=C[C@@H]1OC(C)=O | 1.12 | -2.57 | 0.992 | 0.235 | -0.26 | -0.154 | 0.194 | 0.129 | 0.471 | 0.36 | 0.718 | -0.106 (inactive) | -0.154 | -0.0632 | 0.494 | 0.853 | 0.53 | 0.953 | 0.32 | 1.04 |
| C[C@H]1CC[C@H]2C(=O)N[C@H](Cc3ccccc3)C(=O)N2[C@@H]1c1ccccc1 | -1.38 | -0.283 | 0.395 | -0.742 | -0.194 | -0.127 | 0.37 | -0.0428 | 0.51 | -0.009 | -0.456 | 0.418 (inactive) | -0.177 | -0.0811 | -0.0975 | -0.227 | -0.306 | -0.824 | 0.678 | -0.126 |
| CO[C@@H]1COC(=O)[C@@H]2CCCN2C(=O)[C@@H](C)COC(=O)CCC[C@H]1C | 0.212 | -0.016 | 0.83 | -0.0691 | -0.911 | -0.175 | -0.0553 | -0.346 | 0.883 | 0.482 | 0.379 | 0.305 (inactive) | 0.109 | -0.16 | -0.126 | 0.0072 | 0.557 | 1.27 | 0.438 | -0.0031 |
| CC(C)=CCCC(C)=CCON=C1C[C@@H](O)[C@@H](O)[C@@H]2[C@@H]3C(=O)N([C@@H](C)c4ccccc4)C(=O)[C@@H]3CC[C@@H]12 | 0.257 | 0.0308 | 0.898 | -0.544 | -0.406 | -0.012 | -0.289 | -0.247 | 0.222 | 0.551 | 0.0686 | -0.283 (inactive) | -0.0311 | -0.0194 | 0.043 | 0.157 | 0.0404 | 0.121 | 1.04 | 0.6 |
| CO[C@@H]1COC(=O)[C@H](CCSC)NC(=O)CC=C[C@@H](C)COC(=O)[C@@H]2CCCN2C(=O)CC=C[C@H]1C | -0.427 | -0.522 | 0.857 | -0.776 | -1.36 | -0.0276 | 0.0278 | -0.036 | 0.771 | -0.245 | -1.43 | 0.605 (inactive) | 0.0306 | -0.199 | -0.291 | -0.462 | -0.328 | 0.34 | 0.946 | -0.353 |
| CCOC(=O)CCN1C(=O)[C@H]2[C@H]3[C@H](O)[C@H](O)CC(=O)[C@@H]3CC[C@H]2C1=O | 0.555 | -0.408 | 0.657 | 0.0068 | -0.135 | -0.0924 | -0.138 | -0.252 | 0.597 | 0.321 | 0.206 | -0.778 (inactive) | -0.0448 | -0.12 | 0.494 | 0.696 | -0.732 | 0.81 | 0.514 | 0.729 |
| COC(=O)[C@H](C)NC(=O)CCC1CC(OC(=O)NCCc2ccc(F)cc2)CC2(CCCC(COC(=O)NCCc3ccccc3OC)O2)O1 (stereo not given in full) | 1.35 | -0.466 | 0.638 | 0.48 | -0.211 | -0.0403 | 0.0141 | 0.177 | 0.195 | 0.434 | 0.335 | 0.353 (inactive) | -0.0288 | -0.0061 | 0.244 | 1.25 | 0.0635 | 1.29 | 0.559 | 0.924 |
